The record followed here is article PMC9911399, “Two distinct binding modes provide the RNA-binding protein RbFox with extraordinary sequence specificity”.

Numbering of substitutions follows the chain as printed; changes in the protein carry UniProt numbers. In all, about 16,000 sequences were measured (“ka relative to ugcaugu”: median about 0.096, highest 2% from about 0.35 on). The sample as a whole holds a higher share of the highest values than the screen did.

Sequences and labels used below:
T1: RBFOX1 RRM RbFoxmut (Fox-RRM*) (Homo sapiens, UniProt Q9NWB1 109-208, R118D;E147R;N151S;E152T)
T1 sequence: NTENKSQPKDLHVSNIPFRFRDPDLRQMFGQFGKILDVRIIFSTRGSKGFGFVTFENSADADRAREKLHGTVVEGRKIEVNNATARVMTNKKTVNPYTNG

B1: ACUUAUG (DNA:RNA)
RNA: GGGAGACCGGAAUUCAGAUUGUCCACUUAUGUUAAAUCCCGUCGUAGCCACCA
DNA 1: CAATCTGAATTCCGGTCTCCC
DNA 2: TGGTGGCTACGACGGGATT
B2: UCCAUGA (DNA:RNA)
RNA: B1 RNA with A25U, U27C, U28A, A29U, U30G, G31A
DNA 1: CAATCTGAATTCCGGTCTCCC
DNA 2: TGGTGGCTACGACGGGATT
B3: GGAGUCA (DNA:RNA)
RNA: GGGAGACCGGAAUUCAGAUUGUCCGGAGUCAUUAAAUCCCGUCGUAGCCACCA
DNA 1: CAATCTGAATTCCGGTCTCCC
DNA 2: TGGTGGCTACGACGGGATT
B4: CCAACAG (DNA:RNA)
RNA: B1 RNA with A25C, U27A, U28A, A29C, U30A
DNA 1: CAATCTGAATTCCGGTCTCCC
DNA 2: TGGTGGCTACGACGGGATT
B5: ACGGAGA (DNA:RNA)
RNA: B1 RNA with U27G, U28G, U30G, G31A
DNA 1: CAATCTGAATTCCGGTCTCCC
DNA 2: TGGTGGCTACGACGGGATT
B6: GAUCACA (DNA:RNA)
RNA: B3 RNA with G26A, A27U, G28C, U29A
DNA 1: CAATCTGAATTCCGGTCTCCC
DNA 2: TGGTGGCTACGACGGGATT
B7: GAUCCGG (DNA:RNA)
RNA: B1 RNA with A25G, C26A, U28C, A29C, U30G
DNA 1: CAATCTGAATTCCGGTCTCCC
DNA 2: TGGTGGCTACGACGGGATT
B8: CUUCGGA (DNA:RNA)
RNA: B1 RNA with A25C, C26U, U28C, A29G, U30G, G31A
DNA 1: CAATCTGAATTCCGGTCTCCC
DNA 2: TGGTGGCTACGACGGGATT
B9: AUGUCCC (DNA:RNA)
RNA: B1 RNA with C26U, U27G, A29C, U30C, G31C
DNA 1: CAATCTGAATTCCGGTCTCCC
DNA 2: TGGTGGCTACGACGGGATT
B10: AUGUGUC (DNA:RNA)
RNA: B1 RNA with C26U, U27G, A29G, G31C
DNA 1: CAATCTGAATTCCGGTCTCCC
DNA 2: TGGTGGCTACGACGGGATT
B11: AUGUGCG (DNA:RNA)
RNA: B1 RNA with C26U, U27G, A29G, U30C
DNA 1: CAATCTGAATTCCGGTCTCCC
DNA 2: TGGTGGCTACGACGGGATT
B12: AUGUGCC (DNA:RNA)
RNA: B1 RNA with C26U, U27G, A29G, U30C, G31C
DNA 1: CAATCTGAATTCCGGTCTCCC
DNA 2: TGGTGGCTACGACGGGATT
B13: AUGUGUG (DNA:RNA)
RNA: B1 RNA with C26U, U27G, A29G
DNA 1: CAATCTGAATTCCGGTCTCCC
DNA 2: TGGTGGCTACGACGGGATT
B14: AUGUGUU (DNA:RNA)
RNA: B1 RNA with C26U, U27G, A29G, G31U
DNA 1: CAATCTGAATTCCGGTCTCCC
DNA 2: TGGTGGCTACGACGGGATT
B15: CAUACAC (DNA:RNA)
RNA: B1 RNA with A25C, C26A, U28A, A29C, U30A, G31C
DNA 1: CAATCTGAATTCCGGTCTCCC
DNA 2: TGGTGGCTACGACGGGATT
B16: GUCUAGC (DNA:RNA)
RNA: B1 RNA with A25G, C26U, U27C, U30G, G31C
DNA 1: CAATCTGAATTCCGGTCTCCC
DNA 2: TGGTGGCTACGACGGGATT
B17: UUCCCGC (DNA:RNA)
RNA: GGGAGACCGGAAUUCAGAUUGUCCUUCCCGCUUAAAUCCCGUCGUAGCCACCA
DNA 1: CAATCTGAATTCCGGTCTCCC
DNA 2: TGGTGGCTACGACGGGATT
B18: CCCGCGA (DNA:RNA)
RNA: B17 RNA with U25C, U26C, C28G, C31A
DNA 1: CAATCTGAATTCCGGTCTCCC
DNA 2: TGGTGGCTACGACGGGATT
B19: CAUUCUU (DNA:RNA)
RNA: B1 RNA with A25C, C26A, A29C, G31U
DNA 1: CAATCTGAATTCCGGTCTCCC
DNA 2: TGGTGGCTACGACGGGATT
B20: AAAGCCC (DNA:RNA)
RNA: B3 RNA with G25A, G26A, U29C, A31C
DNA 1: CAATCTGAATTCCGGTCTCCC
DNA 2: TGGTGGCTACGACGGGATT
B21: ACGCGCA (DNA:RNA)
RNA: B1 RNA with U27G, U28C, A29G, U30C, G31A
DNA 1: CAATCTGAATTCCGGTCTCCC
DNA 2: TGGTGGCTACGACGGGATT
B22: ACGCAUC (DNA:RNA)
RNA: B1 RNA with U27G, U28C, G31C
DNA 1: CAATCTGAATTCCGGTCTCCC
DNA 2: TGGTGGCTACGACGGGATT
B23: ACGCGUC (DNA:RNA)
RNA: B1 RNA with U27G, U28C, A29G, G31C
DNA 1: CAATCTGAATTCCGGTCTCCC
DNA 2: TGGTGGCTACGACGGGATT
B24: ACGCAUA (DNA:RNA)
RNA: B1 RNA with U27G, U28C, G31A
DNA 1: CAATCTGAATTCCGGTCTCCC
DNA 2: TGGTGGCTACGACGGGATT
B25: ACGCAUG (DNA:RNA)
RNA: B1 RNA with U27G, U28C
DNA 1: CAATCTGAATTCCGGTCTCCC
DNA 2: TGGTGGCTACGACGGGATT
B26: ACGCAGA (DNA:RNA)
RNA: B1 RNA with U27G, U28C, U30G, G31A
DNA 1: CAATCTGAATTCCGGTCTCCC
DNA 2: TGGTGGCTACGACGGGATT
B27: UCAUUGC (DNA:RNA)
RNA: B17 RNA with U26C, C27A, C28U, C29U
DNA 1: CAATCTGAATTCCGGTCTCCC
DNA 2: TGGTGGCTACGACGGGATT
B28: GAUAGUG (DNA:RNA)
RNA: B1 RNA with A25G, C26A, U28A, A29G
DNA 1: CAATCTGAATTCCGGTCTCCC
DNA 2: TGGTGGCTACGACGGGATT
B29: CGAUAGA (DNA:RNA)
RNA: B3 RNA with G25C, G28U, U29A, C30G
DNA 1: CAATCTGAATTCCGGTCTCCC
DNA 2: TGGTGGCTACGACGGGATT
B30: UGGUAUA (DNA:RNA)
RNA: B1 RNA with A25U, C26G, U27G, G31A
DNA 1: CAATCTGAATTCCGGTCTCCC
DNA 2: TGGTGGCTACGACGGGATT
B31: UGGUAGC (DNA:RNA)
RNA: B17 RNA with U26G, C27G, C28U, C29A
DNA 1: CAATCTGAATTCCGGTCTCCC
DNA 2: TGGTGGCTACGACGGGATT
B32: UGGUAUC (DNA:RNA)
RNA: B1 RNA with A25U, C26G, U27G, G31C
DNA 1: CAATCTGAATTCCGGTCTCCC
DNA 2: TGGTGGCTACGACGGGATT
B33: UGGUAUG (DNA:RNA)
RNA: B1 RNA with A25U, C26G, U27G
DNA 1: CAATCTGAATTCCGGTCTCCC
DNA 2: TGGTGGCTACGACGGGATT
B34: UGGUAAA (DNA:RNA)
RNA: B1 RNA with A25U, C26G, U27G, U30A, G31A
DNA 1: CAATCTGAATTCCGGTCTCCC
DNA 2: TGGTGGCTACGACGGGATT
B35: UGGUAGA (DNA:RNA)
RNA: B1 RNA with A25U, C26G, U27G, U30G, G31A
DNA 1: CAATCTGAATTCCGGTCTCCC
DNA 2: TGGTGGCTACGACGGGATT

This assay addresses T1, RBFOX1 RRM RbFoxmut (Fox-RRM*). Kind of assay: EMSA; HiTS-Eq, 1 nM pool, 10 min; buffer printed only for the single-RNA assays: 10 mM Tris pH 7.5, 150 mM NaCl, 3.4 mM EDTA, 0.001% NP-40, 30 C. To be noted: tags: His6 N-terminal (pET28a); label: 5' 32P. The method, boiled down: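 Purified RbFox RRM, wild type or mutant, was incubated for 10 min in 50 µL with 1 nM of a 5′-radiolabelled RNA pool carrying 7 randomized nucleotides, whose flanks were annealed to DNA oligonucleotides, over a series of increasing protein concentrations. Unbound RNA was resolved on 8% native PAGE, cut out, reverse-transcribed, barcoded by PCR and sequenced on an Illumina HiSeq 2500. Relative association constants were derived from changes in read counts for each RNA species versus the control reaction and normalised to the cognate motif.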
On the technique in general: In EMSA bound probe runs differently from free probe, usually more slowly.
For B1, the binding signal is 0.125 KA relative to UGCAUGU.
As to B2, the binding signal is 0.11 KA relative to UGCAUGU.
For B3, the binding signal was 0.0995 KA relative to UGCAUGU.
With B4, the binding signal is 0.108 KA relative to UGCAUGU.
With B5 the figure was 0.0992 KA relative to UGCAUGU.
In the case of B6, the binding signal is 0.0738 KA relative to UGCAUGU.
With B7, the binding signal was 0.06 KA relative to UGCAUGU.
The result for B8 reads 0.0749 KA relative to UGCAUGU; that for B9, 0.0715 KA relative to UGCAUGU; that for B10, 0.289 KA relative to UGCAUGU.
The result for B11 reads 0.231 KA relative to UGCAUGU; that for B12, 0.372 KA relative to UGCAUGU; that for B13, 0.443 KA relative to UGCAUGU.
With B14 the figure was 0.174 KA relative to UGCAUGU.
Regarding B15, the binding signal was 0.0927 KA relative to UGCAUGU.
With B16 the figure was 0.0934 KA relative to UGCAUGU.
As for B17, the binding signal was 0.0732 KA relative to UGCAUGU.
Consider B18, for which the binding signal was 0.0823 KA relative to UGCAUGU.
With B19, the binding signal was 0.101 KA relative to UGCAUGU.
The result for B20 reads 0.066 KA relative to UGCAUGU; that for B21, 0.15 KA relative to UGCAUGU.
In the case of B22, the binding signal is 0.355 KA relative to UGCAUGU.
The result for B23 reads 0.0969 KA relative to UGCAUGU.
With B24 the figure was 0.152 KA relative to UGCAUGU.
B25: the binding signal is 0.844 KA relative to UGCAUGU.
With B26 the figure was 0.106 KA relative to UGCAUGU; with B27, 0.12 KA relative to UGCAUGU; with B28, 0.126 KA relative to UGCAUGU.
With B29 the figure was 0.101 KA relative to UGCAUGU; with B30, 0.157 KA relative to UGCAUGU.
The result for B31 reads 0.102 KA relative to UGCAUGU; that for B32, 0.356 KA relative to UGCAUGU.
B33: the binding signal was 1.27 KA relative to UGCAUGU.
With B34 the figure was 0.0843 KA relative to UGCAUGU; with B35, 0.128 KA relative to UGCAUGU.
